Drawing on PubChem BioAssay (NCATS), this text covers Potency and activity (max response) for 17 compounds.

Assay [1] is described as follows: Quantitative highthroughput screen to assess conditional lethalithy of NOMO1 cells grown in RPMI1640 with untreated serum (RPMI+s) (AID 1963876). Further: nearly all actives have a fitted effect of over 35% in size.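 On viability: 100% = DMSO wells and 0% = empty wells without cells.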 Summed up: (§1)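 Each medium arm—HPLM with 10% dialyzed FBS, or RPMI1640 with 5 mM glucose and 10% untreated or dialyzed FBS—was screened against an 11-point, 3-fold compound titration for 48 h at 37 °C, with CellTiter-Glo luminescence as endpoint.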

The nature of assay [2]: Quantitative highthroughput screen to assess conditional lethalithy of NOMO1 cells grown in RPMI1640 with dialyzed fetal bovine serum (RPMI+ds) (AID 1963877). Further: nearly all actives have a fitted effect of over 30% in size.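 On viability: series mostly up to about 46 µM; 100% = DMSO control wells and 0% = empty wells.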 In outline: as §1
Assay [3] can be described thus: Quantitative highthroughput screen to assess conditional lethalithy of P12 Ichikawa cells grown in RPMI1640 with dialyzed fetal bovine serum (RPMI+ds) (AID 1963880). Further: nearly all actives have a fitted effect of over 35% in size.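 On viability: 100% = DMSO wells and 0% = empty wells on each plate.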 The following applies: Potency: P12-Ichikawa viability. Summed up:
as §1

Assay [4] in a line: Quantitative highthroughput screen to assess conditional lethalithy of P12 Ichikawa cells grown in RPMI1640 with untreated serum (RPMI+s) (AID 1963881). Further: nearly all actives have a fitted effect of over 35% in size.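 On viability: series mostly up to about 46 µM; 100% = DMSO wells and 0% = empty wells without cells.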 The note with it: Potency: viability. In outline:
as §1

A short description of assay [5]: Quantitative highthroughput screen to assess conditional lethalithy of SEM cells grown in RPMI1640 with unreated serum (RPMI+s) (AID 1963883). Further: nearly all actives have a fitted effect of over 35% in size.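 On viability: 100% = DMSO wells and 0% = empty wells without cells.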 Summed up: as §1
Assay [6] can be described thus: Cellular viability qHTS for adrenocortical cancer (ACC) cell line SW-13 (AID 1963989). Further: nearly all actives have a fitted effect of over 65% in size.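 On activity (max response): cells grown in serum-free medium with ITS supplement; on the % scale 0 is the no-effect control and ±100 the full control effect.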 The following applies: SW-13 ACC cells viability, CellTiter-Glo, 48 h; activity (max response): stronger effect = lower value. In outline:
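Viability was read as CellTiter-Glo luminescence after 48 h compound treatment (up to 46 uM final) of SW-13 cells grown serum-free; titration curves were fit with a four-parameter logistic model to give IC50 and efficacy.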
A general note: Quantitative high-throughput screening tests each substance at several concentrations.

A short description of assay [7]: Cellular viability qHTS for adrenocortical cancer (ACC) cell line NCI-H295R (AID 1963990). Further: nearly all actives have a fitted effect of over 60% in size. In outline:
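CellTiter-Glo ATP luminescence, read 48 h after compound addition, measured viability of NCI-H295R adrenocortical cells grown serum-free with ITS. Final concentrations spanned up to 46 uM. Data normalized to DMSO and doxorubicin, fitted for IC50 and maximal response.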

Assay [8] is described as follows: Quantitative highthroughput screen to assess conditional lethalithy of P12 Ichikawa cells grown in Human Plasma-Like Medium with dialyzed fetal bovine serum (HPLM+ds) (AID 1963879). Further: nearly all actives have a fitted effect of over 35% in size. On viability: series mostly up to about 46 µM. The note with it: Potency: viability. Summed up:
as §1

Assay [9] can be described thus: Quantitative highthroughput screen to assess conditional lethalithy of SEM cells grown in RPMI1640 with dialyzed fetal bovine serum (RPMI+ds) (AID 1963884). Further: nearly all actives have a fitted effect of over 35% in size.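 On viability: series mostly up to about 46 µM; 100% = DMSO control wells and 0% = empty wells without cells.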 In outline:
as §1

Assay [10] can be described thus: Quantitative highthroughput screen to assess conditional lethalithy of SEM cells grown in Human Plasma-Like Medium with dialyzed fetal bovine serum (HPLM+ds) (AID 1963882). Further: nearly all actives have a fitted effect of over 35% in size. On viability: series mostly up to about 46 µM. In outline: as §1

Structures are written as SMILES. Inconclusive results are not listed. Unmarked numbers belong to inactive results. Active and inactive are the calls of the source. The call rests on the fitted dose curve; in most records, active means well fitted curve in the direction sought with a large enough effect; inconclusive means small, poorly fitted or top-dose-only effect, or another doubt; inactive means no such curve, though single readings can be large; an effect the other way counts as inactive or inconclusive.
Potency means the concentration at half of the fitted maximal effect.

For the compound `COc1ccc(-c2coc3cc(O)cc(O)c3c2=O)cc1`, the Potency entry in assay [1], in assay [2], in assay [3], in assay [4] and in assay [5] was “inactive” throughout. For the same compound, the Potency in assay [6] was 31.6 µM (active); in assay [7] it was 28.2 µM (active).

Regarding `CC(=O)N[C@@H]1[C@H](O[C@@H]2c3ccc(c(Cl)c3)Oc3cc4cc(c3O[C@H]3O[C@H](CO)[C@@H](O)[C@H](O)[C@H]3NC(=O)CCCCCCCC(C)C)Oc3ccc(cc3Cl)C[C@H]3NC(=O)[C@H](N)c5ccc(O)c(c5)Oc5cc(O)cc(c5)[C@H](NC3=O)C(=O)N[C@H]4C(=O)N[C@H]3C(=O)N[C@@H]2C(=O)N[C@@H](C(=O)O)c2cc(O)cc(O[C@H]4O[C@H](CO)[C@@H](O)[C@H](O)[C@H]4O)c2-c2cc3ccc2O)O[C@H](CO)[C@@H](O)[C@@H]1O`, the Potency entry in assay [1], in assay [2], in assay [8], in [4], in assay [5] and in assay [9] was “inactive” throughout.

For `Nc1nc2ccc(OC(F)(F)F)cc2s1`, the Potency entry in [1], in assay [2] and in assay [10] was “inactive” in each case. Moreover, the Potency in assay [7] is 20 µM (active).

Regarding `CC(C)(C(=O)NCC(F)(F)C(F)(F)F)C(=O)N[C@@H]1C(=O)Nc2ccccc2-c2ccccc21`, the Potency was 0.935 µM (active) in assay [1]; 1.87 µM (active) in [2]; 2.64 µM (active) in assay [8]; 2.96 µM (active) in assay [4]; 16.6 µM (active) in assay [5]. In addition, the Potency entry in [7] is “inactive”.

In the case of `CC[C@H](NC(=O)[C@H](C)NC)C(=O)N1C[C@@H](O)C[C@H]1Cc1c(-c2[nH]c3cc(F)ccc3c2C[C@H]2C[C@H](O)CN2C(=O)[C@H](CC)NC(=O)[C@H](C)NC)[nH]c2cc(F)ccc12`, the Potency in [1] was 0.935 µM (active); in assay [2], 2.35 µM (active); in assay [8], 2.96 µM (active); in assay [3], 2.64 µM (active). The Potency entry in [10] is “inactive”.

For `O=C1CN2Cc3c(ccc(Cl)c3Cl)N=C2N1`, the Potency result in assay [1], in assay [2], in [10] and in assay [7] was “inactive” each time. The activity (max response) in assay [6] was 2.15%.

For `C[C@@H](O)[C@H]1C(=O)N2C(C(=O)OCOC(=O)C(C)(C)C)=C(SC3CN(C4=NCCS4)C3)[C@H](C)[C@H]12`, the Potency result in assay [1], in [10] and in assay [9] was “inactive” each time. The Potency in assay [2] is 7.43 µM (active).

With `N#CC(=C1Nc2ccccc2S1)c1ccnc(OCc2ccc(CN3CCOCC3)cc2)n1`, the Potency in assay [1] and in assay [2] was 8.33 µM (active) throughout. The Potency result in assay [10], in assay [5] and in assay [9] was “inactive” in each case.

On to `COC1CCC(N(C(=O)C2CCC(C)CC2)c2cc(C3=CCCCC3)sc2C(=O)O)CC1` (stereo unspecified), for which the Potency entry in [1], in assay [2] and in assay [7] was “inactive” each time. The Potency was 18.7 µM (active) in [8] and 14.8 µM (active) in assay [3].

For `CC(=O)O[C@]1(C(C)=O)CC[C@@H]2[C@@H]3C[C@H](C)C4=CC(=O)CC[C@]4(C)[C@H]3CC[C@@]21C`, the Potency entry in assay [1], in [2], in [8], in assay [3], in [10] and in assay [5] was “inactive” in each case. The Potency result in assay [9] is “inactive”.

`CC(=O)NCCC(=O)N[C@@H](CCC(N)=O)C(=O)N[C@@H](CO)C(=O)N[C@@H](CCC(N)=O)C(=O)N[C@@H](CCC(N)=O)C(=O)N[C@H](C(=O)N[C@@H](Cc1ccccc1)C(=O)N[C@]1(C)CCCCCCC=CCCC[C@@](C)(C(=O)N[C@@H](CCC(N)=O)C(=O)N[C@@H](CC(N)=O)C(N)=O)NC(=O)[C@H](CC(C)C)NC(=O)[C@H](CC(C)C)NC(=O)[C@@H](CCCNC(=N)N)NC(=O)[C@H](Cc2c[nH]c3ccccc23)NC(=O)[C@H](CC(C)C)NC(=O)[C@H](CC(N)=O)NC1=O)[C@H](C)O`: the Potency entry in assay [1], in [2] and in assay [4] was “inactive” each time. In addition, the Potency is 0.833 µM (active) in assay [5], 2.64 µM (active) in assay [9] and 28.2 µM (active) in [6].

Consider `COc1ccc(-c2cc3nccn3c(Nc3ncccc3C(N)=O)n2)cc1OC`, for which the Potency result in assay [1], in assay [2], in [8], in [3], in assay [4] and in assay [7] was “inactive” in each case. For the same compound, the activity (max response) in assay [6] is -18.6%.

Regarding `O=c1oc2cc(O)ccc2s1`, the Potency result in assay [1], in assay [2], in assay [8], in [3], in assay [4] and in [7] was “inactive” in each case.

Regarding `O=C(C=Cc1ccc(O)cc1)c1ccc(O)cc1O`, the Potency entry in assay [1] and in assay [2] was “inactive” throughout. Besides, the Potency in [3] was 13.2 µM (active); in assay [4] it was 16.6 µM (active); in assay [5], 18.7 µM (active); in [9] it was 18.7 µM (active).

Turning to `COC1=C2C[C@@H](C)C[C@H](OC)[C@@H](O)[C@@H](C)C=C(C)[C@H](OC(N)=O)[C@@H](OC)C=CC=C(C)C(=O)NC(=CC1=O)C2=O`, the Potency in assay [1] was 23.5 µM (active); in assay [2] it was 20.9 µM (active); in assay [10], 8.33 µM (active); in assay [5] it was 8.33 µM (active); in assay [9] it was 7.43 µM (active).

As for `N#Cc1ccc(NC(=O)Nc2ccccc2Br)c2n[nH]nc12`, the Potency entry in assay [1], in assay [2], in assay [3], in assay [4], in [10] and in assay [5] was “inactive” in each case. Further, the Potency result in assay [9] and in [7] was “inactive” in each case. For the same compound, the activity (max response) in [6] is -2.82%.

`Cc1ccc([C@@H]2O[C@H](CO)[C@@H](O)[C@H](O)[C@@H]2O)cc1Cc1ccc(-c2ccc(F)cc2)s1`: the Potency result in [1], in assay [2] and in [10] was “inactive” each time.
